Measurements reported in PubChem BioAssay (EPA / NIEHS).
Inconclusive results are not listed. Activity calls are given as the source filed them. Rule for the calls: active = hit-call score of the fitted dose curve at least 0.9, where 1 is the maximum; inconclusive = response in the unintended direction; inactive = score below 0.9.

target: human Acetylcholinesterase (AChE), ACHE (gene 43) (UniProt P22303); assay: NVS_ENZ_hAChE: NovaScreen (NVS) Enzymatic Assay for human Acetylcholinesterase (AChE) (AID 2283129)
Sequence (P22303 whole entry, looked up): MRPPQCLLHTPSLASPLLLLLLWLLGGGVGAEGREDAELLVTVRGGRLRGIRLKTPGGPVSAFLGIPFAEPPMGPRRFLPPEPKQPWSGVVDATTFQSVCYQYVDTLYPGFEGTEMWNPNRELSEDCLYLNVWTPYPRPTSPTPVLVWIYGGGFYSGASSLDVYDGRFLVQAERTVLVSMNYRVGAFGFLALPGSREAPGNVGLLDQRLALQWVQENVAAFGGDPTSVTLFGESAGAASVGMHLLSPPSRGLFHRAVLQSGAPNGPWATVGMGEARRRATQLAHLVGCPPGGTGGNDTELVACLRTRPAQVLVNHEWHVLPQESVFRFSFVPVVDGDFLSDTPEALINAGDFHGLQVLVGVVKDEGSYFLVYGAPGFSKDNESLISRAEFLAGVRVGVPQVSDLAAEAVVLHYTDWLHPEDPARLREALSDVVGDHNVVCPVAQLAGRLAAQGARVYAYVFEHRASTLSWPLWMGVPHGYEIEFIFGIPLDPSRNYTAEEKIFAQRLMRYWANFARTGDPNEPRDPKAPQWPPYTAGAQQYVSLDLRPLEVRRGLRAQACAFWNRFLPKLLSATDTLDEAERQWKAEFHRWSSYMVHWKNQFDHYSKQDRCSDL
Procedure, shortened: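 Cell-free colorimetric enzyme-activity assay; compounds read 0.33 hour after dosing, loss of signal vs DMSO baseline. Primary screen in duplicate at 25 uM single concentration, with active compounds retested in concentration series.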

SMILES	outcome	AC50
C[C@]12CCC(=O)C=C1CC[C@@H]1[C@@H]2CC[C@]2(C)C(=O)CC[C@@H]12	inactive	–
CCCCCCCCOC(=O)c1ccccc1C(=O)OCCCCCCCC	inactive	–
Oc1ccc(C(c2ccc(O)cc2)(C(F)(F)F)C(F)(F)F)cc1	inactive	–
CCCCCCCCCC[N+](C)(C)CCCCCCCCCC	–	12.4 µM (active)

target: human AMP-activated Protein Kinase, alpha 1 (AMPKa1), PRKAA1 (gene 5562) (UniProt Q13131); assay: NVS_ENZ_hAMPKa1: NovaScreen (NVS) Enzymatic Assay for human AMP-activated Protein Kinase, alpha 1 (AMPKa1) (AID 2283130)
Sequence (Q13131 whole entry, looked up): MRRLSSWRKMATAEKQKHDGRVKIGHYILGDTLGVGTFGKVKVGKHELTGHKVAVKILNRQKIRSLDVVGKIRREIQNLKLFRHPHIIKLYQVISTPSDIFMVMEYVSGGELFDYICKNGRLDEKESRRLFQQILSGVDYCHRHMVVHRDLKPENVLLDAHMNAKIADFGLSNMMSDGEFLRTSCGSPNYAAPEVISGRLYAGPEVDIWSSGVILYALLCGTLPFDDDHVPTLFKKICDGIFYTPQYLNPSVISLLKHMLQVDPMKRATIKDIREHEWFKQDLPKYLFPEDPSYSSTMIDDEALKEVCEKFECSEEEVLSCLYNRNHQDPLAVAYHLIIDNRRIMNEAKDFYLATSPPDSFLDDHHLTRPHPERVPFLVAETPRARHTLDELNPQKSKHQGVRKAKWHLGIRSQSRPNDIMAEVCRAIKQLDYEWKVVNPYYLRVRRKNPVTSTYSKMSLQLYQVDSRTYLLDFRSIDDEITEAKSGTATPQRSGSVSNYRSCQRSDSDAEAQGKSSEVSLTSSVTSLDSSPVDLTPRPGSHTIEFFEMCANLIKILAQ
Method: NVS_ENZ_hAMPKa1 is a biochemical, single-readout assay that uses extracted gene-proteins in a cell-free assay. Measurements were taken 1 hour after chemical dosing in a 384-well plate.NVS_ENZ_hAMPKa1 is one of one assay component(s) measured or calculated from the NVS_ENZ_hAMPKa1 assay. It is designed to make measurements of enzyme activity, a form of enzyme reporter, as detected with fluorescence intensity signals by Fluorescence and electrophoretic mobility shift technology.Data from the assay component NVS_ENZ_hAMPKa1 was analyzed into 1 assay endpoint. This assay endpoint, NVS_ENZ_hAMPKa1, was analyzed in the positive analysis fitting direction relative to DMSO as the negative control and baseline of activity. Using a type of enzyme reporter, loss-of-signal activity can be used to understand changes in the enzymatic activity as they relate to the gene PRKAA1. Furthermore, this assay endpoint can be referred to as a primary readout, because this assay has produced multiple assay endpoints where this one serves a enzymatic activity function. To generalize the intended target to other relatable targets, this assay endpoint is annotated to the kinase intended target family, where the subfamily is serine/threonine kinase.
Binding assays used specific radioligands (tritiated, iodinated) with non-radioactive competitive displacement ligands in agonist or antagonist protocols (as indicated) and various reference compounds and inhibitors to titrate specific binding to receptors and transporters. Most enzyme assays (CYPs, kinases, phosphatases, proteases, HDACs) used recombinant protein and specific substrates (fluorescence mostly, some colorimetric and radioactive) and inhibitors, followed by a biochemical separation of substrate and product. All assays for the biochemical HTS were initially run in duplicate at a single concentration (10 uM for CYP450 assays and 25 uM for all others). Assay-chemical combinations meeting a pre-defined threshold (e.g., 30% inhibition and other criteria defined below) were then run in singleton concentration-response format with maximum concentration of 20 uM for CYPs and 50 uM for all others. Each assay was run with positive and negative controls, and concurrent controls on every plate. The follow-up (secondary) screen tested active chemical-pairs in concentration series, as well as a few additional assays not tested in the primary screen, some selected negative inactives, and several cases re-run in the concentration series for confirmatory purposes.

SMILES	AC50	outcome
O=C(O)C(F)(F)C(F)(F)C(F)(F)C(F)(F)C(F)(F)C(F)(F)C(F)(F)C(F)(F)F	36.7 µM (active)	–
O=S(=O)(O)C(F)(F)C(F)(F)C(F)(F)C(F)(F)C(F)(F)C(F)(F)F	–	inactive
CC#Cc1cc(C)nc(Nc2ccccc2)n1	–	inactive
O=C(O)C(F)(F)C(F)(F)C(F)(F)C(F)(F)C(F)(F)F	–	inactive
CC1=C2C[C@H]3[C@@H](CC=C4C[C@@H](O)CC[C@@]43C)[C@@H]2CC[C@]12O[C@@H]1C[C@H](C)CN[C@H]1[C@H]2C	–	inactive
Oc1ccc(C(c2ccc(O)cc2)(C(F)(F)F)C(F)(F)F)cc1	13.5 µM (active)	–
CC(C)C(=O)OCC(C)(C)C(OC(=O)C(C)C)C(C)C (stereo not given)	–	inactive
CCCN(CCC)N=O	–	inactive

target: human Caspase 2 (CASP2), CASP2 (gene 835) (UniProt P42575); assay: NVS_ENZ_hCASP2: NovaScreen (NVS) Enzymatic Assay for human Caspase 2 (CASP2) (AID 2283135)
Sequence (P42575 whole entry, looked up): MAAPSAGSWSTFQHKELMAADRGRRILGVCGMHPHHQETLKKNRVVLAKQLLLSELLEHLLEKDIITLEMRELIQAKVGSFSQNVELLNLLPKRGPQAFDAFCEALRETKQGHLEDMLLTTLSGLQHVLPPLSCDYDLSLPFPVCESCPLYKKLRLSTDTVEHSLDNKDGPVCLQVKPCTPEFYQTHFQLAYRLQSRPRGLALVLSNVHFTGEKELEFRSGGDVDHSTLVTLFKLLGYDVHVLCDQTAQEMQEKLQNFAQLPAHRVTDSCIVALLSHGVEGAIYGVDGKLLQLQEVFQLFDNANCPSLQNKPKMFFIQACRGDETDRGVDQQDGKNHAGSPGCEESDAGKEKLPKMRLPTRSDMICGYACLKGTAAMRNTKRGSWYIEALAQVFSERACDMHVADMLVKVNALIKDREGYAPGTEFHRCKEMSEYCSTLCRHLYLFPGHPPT
Procedure, shortened: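 E. coli-expressed enzyme in a cell-free protease assay, fluorescence read 1 h after dosing. Compounds at 25 uM in duplicate, with concentration-response up to 50 uM for hits; loss of signal against DMSO baseline.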

SMILES	outcome
COS(=O)(=O)OC	inactive
O=C(N[C@H]1CN2CCC1CC2)c1cc2ccoc2cn1	inactive
C[C@]12CCC(=O)C=C1CC[C@@H]1[C@@H]2CC[C@]2(C)C(=O)CC[C@@H]12	inactive
Nc1ccc(-c2ccc(N)cc2)cc1	inactive

target: human Caspase 5 (CASP5), CASP5 (gene 838) (UniProt P51878); assay: NVS_ENZ_hCASP5: NovaScreen (NVS) Enzymatic Assay for human Caspase 5 (CASP5) (AID 2283137)
Sequence (P51878 whole entry, looked up): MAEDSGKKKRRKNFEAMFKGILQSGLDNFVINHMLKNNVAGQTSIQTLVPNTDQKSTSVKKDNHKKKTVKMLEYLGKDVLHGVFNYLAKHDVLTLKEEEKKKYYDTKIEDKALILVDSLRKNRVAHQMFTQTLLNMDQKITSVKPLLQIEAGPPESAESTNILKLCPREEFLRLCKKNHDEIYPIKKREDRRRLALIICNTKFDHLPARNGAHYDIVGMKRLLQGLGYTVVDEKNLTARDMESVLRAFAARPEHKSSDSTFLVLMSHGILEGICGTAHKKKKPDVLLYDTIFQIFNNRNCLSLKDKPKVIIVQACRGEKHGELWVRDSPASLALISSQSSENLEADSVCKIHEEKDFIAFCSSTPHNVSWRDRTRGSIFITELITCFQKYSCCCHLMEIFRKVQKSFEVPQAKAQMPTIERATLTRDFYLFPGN
Procedure, shortened: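 Recombinant human caspase 5 expressed in E. coli, fluorogenic substrate, fluorescence read 2 h after dosing. Single-point 25 uM duplicate screen, then concentration-response to maximum 50 uM for actives; DMSO baseline.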

SMILES	AC50	outcome
O=C(O)C(F)(F)C(F)(F)C(F)(F)C(F)(F)C(F)(F)C(F)(F)C(F)(F)C(F)(F)F	12.8 µM (active)	–
O=C(O)C(F)(F)C(F)(F)C(F)(F)C(F)(F)C(F)(F)C(F)(F)C(F)(F)C(F)(F)C(F)(F)F	12.7 µM (active)	–
CCC(C)(CC)c1cc(NC(=O)c2c(OC)cccc2OC)on1	–	inactive

target: human Beta-secretase (BACE), BACE1 (gene 23621) (UniProt P56817); assay: NVS_ENZ_hBACE: NovaScreen (NVS) Enzymatic Assay for human Beta-secretase (BACE) (AID 2283140);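 note: hits are inhibitors that reduce fluorescent substrate signal versus DMSO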
Sequence (P56817 whole entry, looked up): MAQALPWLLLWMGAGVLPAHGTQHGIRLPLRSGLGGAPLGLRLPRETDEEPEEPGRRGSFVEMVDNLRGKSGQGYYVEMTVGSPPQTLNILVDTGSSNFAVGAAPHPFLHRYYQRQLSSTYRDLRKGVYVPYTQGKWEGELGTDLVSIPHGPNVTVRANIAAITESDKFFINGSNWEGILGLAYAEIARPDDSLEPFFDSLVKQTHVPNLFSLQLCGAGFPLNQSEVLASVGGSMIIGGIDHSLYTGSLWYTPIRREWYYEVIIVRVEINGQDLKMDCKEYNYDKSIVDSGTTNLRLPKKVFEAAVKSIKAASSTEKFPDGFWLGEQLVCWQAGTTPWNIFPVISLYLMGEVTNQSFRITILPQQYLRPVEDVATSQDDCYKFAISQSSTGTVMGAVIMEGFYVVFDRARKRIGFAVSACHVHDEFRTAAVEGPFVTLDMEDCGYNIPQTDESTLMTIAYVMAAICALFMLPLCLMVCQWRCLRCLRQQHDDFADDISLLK
Procedure, shortened: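 Cell-free assay of recombinant Sf9-expressed human BACE with fluorescent substrate, read by fluorescence intensity after 1 h. Primary screen in duplicate at 25 uM; actives then run in concentration series; loss of signal relative to DMSO.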

SMILES	AC50	outcome
O=C(O)C(F)(F)C(F)(F)C(F)(F)C(F)(F)C(F)(F)C(F)(F)C(F)(F)C(F)(F)F	10.7 µM (active)	–
CC(C)(c1ccccc1)c1ccc(O)cc1	20.3 µM (active)	–
CCCCCCCCCc1ccc(O)cc1	–	inactive
Cc1cccc(C)c1N	–	inactive
ClC(Cl)=C(c1ccc(Cl)cc1)c1ccc(Cl)cc1	–	inactive
CCC(C)(c1ccc(O)cc1)c1ccc(O)cc1	11.2 µM (active)	–
O=S(=O)(O)C(F)(F)C(F)(F)C(F)(F)C(F)(F)C(F)(F)C(F)(F)F	1.85 µM (active)	–
Cc1ccc(O)c(C)c1	–	inactive
O=C(NC(=O)c1cc(F)c(F)cc1Cl)Nc1cc(F)ccc1N1CCC(C(=O)O)CC1	7.81 µM (active)	–
Oc1c(Cl)c(Cl)c(Cl)c(Cl)c1Cl	–	inactive
CCCCCCOC(=O)c1ccccc1C(=O)OCCCCCC	–	inactive
O=C(O)C(F)(F)C(F)(F)C(F)(F)C(F)(F)C(F)(F)C(F)(F)C(F)(F)C(F)(F)C(F)(F)F	3.53 µM (active)	–
Oc1ccc(C(c2ccc(O)cc2)(C(F)(F)F)C(F)(F)F)cc1	–	inactive

target: human AKT serine/threonine Kinase 2 (AKT2), AKT2 (gene 208) (UniProt P31751); assay: NVS_ENZ_hAKT2: NovaScreen (NVS) Enzymatic Assay for human AKT serine/threonine Kinase 2 (AKT2) (AID 2283141)
Sequence (P31751 whole entry, looked up): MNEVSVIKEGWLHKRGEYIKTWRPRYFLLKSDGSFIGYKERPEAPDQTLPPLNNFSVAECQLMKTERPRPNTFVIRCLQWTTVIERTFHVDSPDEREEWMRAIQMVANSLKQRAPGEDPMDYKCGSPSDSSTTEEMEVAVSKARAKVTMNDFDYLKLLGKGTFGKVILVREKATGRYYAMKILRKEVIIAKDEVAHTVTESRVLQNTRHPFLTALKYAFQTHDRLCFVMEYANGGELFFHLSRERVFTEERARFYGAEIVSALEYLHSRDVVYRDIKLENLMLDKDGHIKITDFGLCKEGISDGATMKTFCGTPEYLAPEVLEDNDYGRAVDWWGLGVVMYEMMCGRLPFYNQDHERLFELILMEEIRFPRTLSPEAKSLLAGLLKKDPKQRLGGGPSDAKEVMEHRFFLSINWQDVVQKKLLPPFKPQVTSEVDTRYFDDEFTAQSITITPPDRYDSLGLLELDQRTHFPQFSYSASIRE
Procedure, shortened: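 Cell-free fluorescence/electrophoretic mobility shift readout of recombinant human AKT2 activity, 1 h after chemical dosing. Duplicate primary screen at 25 uM, then singleton concentration-response up to 50 uM; loss of signal versus DMSO baseline.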

SMILES	outcome	AC50
O=S(=O)(O)C(F)(F)C(F)(F)C(F)(F)C(F)(F)C(F)(F)C(F)(F)F	inactive	–
CCCCCCOC(=O)c1ccccc1C(=O)OCCCCCC	inactive	–
N#Cc1ccc(N(CC(N)=O)CC(F)(F)F)cc1C(F)(F)F	inactive	–
CC1=C2C[C@H]3[C@@H](CC=C4C[C@@H](O)CC[C@@]43C)[C@@H]2CC[C@]12O[C@@H]1C[C@H](C)CN[C@H]1[C@H]2C	–	12.5 µM (active)

target: human Aurora Kinase A - serine/threonine-protein Kinase 6 (AurA), AURKA (gene 6790) (UniProt O14965); assay: NVS_ENZ_hAurA: NovaScreen (NVS) Enzymatic Assay for human Aurora Kinase A - serine/threonine-protein Kinase 6 (AurA) (AID 2283142)
Sequence (O14965 whole entry, looked up): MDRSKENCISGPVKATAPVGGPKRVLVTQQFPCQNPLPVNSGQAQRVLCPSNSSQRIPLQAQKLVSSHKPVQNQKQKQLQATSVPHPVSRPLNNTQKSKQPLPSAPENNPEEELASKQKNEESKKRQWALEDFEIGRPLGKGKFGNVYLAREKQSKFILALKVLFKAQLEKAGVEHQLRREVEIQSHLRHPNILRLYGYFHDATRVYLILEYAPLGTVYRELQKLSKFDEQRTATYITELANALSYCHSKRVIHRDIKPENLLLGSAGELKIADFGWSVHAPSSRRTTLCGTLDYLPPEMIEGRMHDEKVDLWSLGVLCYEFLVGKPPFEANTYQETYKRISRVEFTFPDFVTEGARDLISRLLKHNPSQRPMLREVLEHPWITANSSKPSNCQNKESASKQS
Procedure, shortened: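 Cell-free enzymatic assay with human Aurora A, 1 hour after dosing. Fluorescent substrate turnover detected after electrophoretic mobility shift separation of substrate and product. Screened at 25 uM, actives retested in concentration-response up to 50 uM.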

SMILES	AC50	outcome
O=C(O)C(F)(F)C(F)(F)C(F)(F)C(F)(F)C(F)(F)C(F)(F)C(F)(F)C(F)(F)F	13.1 µM (active)	–
Cc1cc2c3c(c1)C(c1ccccc1)=N[C@@H](NC(=O)c1ccncc1)C(=O)N3CC2	–	inactive
CC1=C2C[C@H]3[C@@H](CC=C4C[C@@H](O)CC[C@@]43C)[C@@H]2CC[C@]12O[C@@H]1C[C@H](C)CN[C@H]1[C@H]2C	–	inactive
CC(C)C(=O)OCC(C)(C)C(OC(=O)C(C)C)C(C)C (stereo not given)	–	inactive
CCCN(CCC)N=O	–	inactive

target: CDK2 (gene 1017) (UniProt P24941); assay: NVS_ENZ_hCDK2: NovaScreen (NVS) Enzymatic Assay for human Cyclin-Cependent Kinase 2 (CDK2) (AID 2283144)
Procedure, shortened: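 Cell-free recombinant human CDK2 with fluorescent substrate, product separated by electrophoretic mobility shift; 1 hr read. Primary screen at 25 uM in duplicate, actives retested in concentration-response up to 50 uM; loss of signal versus DMSO.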

SMILES	outcome
O=C(O)C(F)(F)C(F)(F)C(F)(F)C(F)(F)C(F)(F)F	inactive
CC1=C2C[C@H]3[C@@H](CC=C4C[C@@H](O)CC[C@@]43C)[C@@H]2CC[C@]12O[C@@H]1C[C@H](C)CN[C@H]1[C@H]2C	inactive
CCCN(CCC)N=O	inactive

target: human Caspase 8 (CASP8), CASP8 (gene 841) (UniProt Q14790); assay: NVS_ENZ_hCASP8: NovaScreen (NVS) Enzymatic Assay for human Caspase 8 (CASP8) (AID 2283146)
Sequence (Q14790 whole entry, looked up): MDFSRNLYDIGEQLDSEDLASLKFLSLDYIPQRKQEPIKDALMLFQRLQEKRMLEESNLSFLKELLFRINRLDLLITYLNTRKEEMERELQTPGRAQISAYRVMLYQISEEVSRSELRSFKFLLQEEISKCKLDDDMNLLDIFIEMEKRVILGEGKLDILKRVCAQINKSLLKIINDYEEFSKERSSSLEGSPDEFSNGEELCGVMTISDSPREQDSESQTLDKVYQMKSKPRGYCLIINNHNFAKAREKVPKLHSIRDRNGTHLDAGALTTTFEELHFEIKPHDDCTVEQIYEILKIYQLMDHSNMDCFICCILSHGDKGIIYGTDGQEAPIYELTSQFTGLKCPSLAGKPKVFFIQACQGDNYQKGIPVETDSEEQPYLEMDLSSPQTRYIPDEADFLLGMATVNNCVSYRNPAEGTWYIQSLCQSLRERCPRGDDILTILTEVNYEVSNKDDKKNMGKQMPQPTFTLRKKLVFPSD
Procedure, shortened: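 E. coli-expressed enzyme was used in a cell-free fluorogenic substrate assay read 1 h after dosing. Loss of signal was scored relative to DMSO, and the primary screen was run in duplicate at 25 uM.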

SMILES	outcome
CO/C=C(/C(=O)OC)c1ccccc1COc1cccc(C(F)(F)F)n1	inactive
CCC(C)c1cc([N+](=O)[O-])cc([N+](=O)[O-])c1O (stereo not given)	inactive
ClC1=C(Cl)[C@]2(Cl)[C@@H]3[C@@H]4C[C@@H]([C@H]5O[C@@H]45)[C@@H]3[C@@]1(Cl)C2(Cl)Cl	inactive

target: human Casein Kinase 1-delta (CK1D), CSNK1D (gene 1453) (UniProt P48730); assay: NVS_ENZ_hCK1D: NovaScreen (NVS) Enzymatic Assay for human Casein Kinase 1-delta (CK1D) (AID 2283148)
Sequence (P48730 whole entry, looked up): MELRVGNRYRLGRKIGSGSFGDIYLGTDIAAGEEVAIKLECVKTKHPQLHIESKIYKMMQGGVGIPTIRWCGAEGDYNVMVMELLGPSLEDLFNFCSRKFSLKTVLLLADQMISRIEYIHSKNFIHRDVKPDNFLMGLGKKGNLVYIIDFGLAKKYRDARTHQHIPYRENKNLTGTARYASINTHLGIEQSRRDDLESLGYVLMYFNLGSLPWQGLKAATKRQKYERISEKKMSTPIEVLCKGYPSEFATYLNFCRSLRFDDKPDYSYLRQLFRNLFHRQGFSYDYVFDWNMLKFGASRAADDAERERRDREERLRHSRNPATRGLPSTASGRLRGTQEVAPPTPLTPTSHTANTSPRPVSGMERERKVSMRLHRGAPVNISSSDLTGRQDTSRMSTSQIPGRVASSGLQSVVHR
Procedure, shortened: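 Recombinant human CK1-delta, cell-free; fluorescent substrate with electrophoretic mobility-shift separation of product, read 1 h after dosing. Single 25 uM duplicate screen, then concentration-response up to 50 uM; loss of signal vs DMSO.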

SMILES	outcome	AC50
O=C(O)C(F)(F)C(F)(F)C(F)(F)C(F)(F)C(F)(F)C(F)(F)C(F)(F)C(F)(F)F	inactive	–
CCNc1nc(NC(C)C)nc(SC)n1	–	16.3 µM (active)
Cc1cccc(C)c1N	inactive	–
O=C(NC(=O)c1c(F)cccc1F)Nc1cc(Cl)c(OC(F)(F)C(F)F)c(Cl)c1	inactive	–
CCC(C)c1cc([N+](=O)[O-])cc([N+](=O)[O-])c1O (stereo not given)	inactive	–
Oc1ccc(C(c2ccc(O)cc2)(C(F)(F)F)C(F)(F)F)cc1	inactive	–
O=NN(c1ccccc1)c1ccccc1	inactive	–
CCCN(CCC)N=O	inactive	–
